Records with an inconclusive call do not appear. Entries that show only a call come without a potency. Unmarked numbers belong to inactive results. The source made the active and inactive calls. The call rests on the fitted dose curve; in most records, active means well fitted activation curve with a large enough effect; inconclusive means small, poorly fitted or top-dose-only effect, or another doubt; inactive means no such curve, though single readings can be large or run the other way.
target: Rap guanine nucleotide exchange factor 3 (Homo sapiens) (UniProt O95398); test: Counterscreen qHTS for agonist of cAMP-regulated guanine nucleotide exchange factor 3 (EPAC1) (AID 1645889); conditions: EPAC1 Rap1B-BODIPY-GDP exchange, fluorescence; series mostly up to 154 µM; further: nearly all actives have a fitted effect of over 40% in size
Method in brief: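 Rap1B-BODIPY-GDP 250 nM + GDP 50 uM; cpds 7-pt, final 9.74 nM–152 uM (activator mode) or from 7.32 nM upwards (inhibitor mode); RT; FI 480/540 nm at 5 and 30 min, then ± cAMP, reread.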

Structure (SMILES)	Potency	activation
CCc1ccc(OCC2c3cc(OC)c(OC)cc3CCN2C(C)=O)cc1 (stereo not given)	inactive	
CC1(Cc2cc(Cl)ccc2C(F)(F)F)C(=O)Nc2cc(F)ccc21 (stereo not given)		12.6% [at 30.8 µM]
Cc1cccc(CN2C(=O)c3ccccc3Sc3ccc(C(=O)N4CCCC4)cc32)c1	inactive	
CCOC(=O)N1CCC(Nc2nc3ccccc3n3cnnc23)CC1		4.26% [at 30.8 µM]
CC(C)c1ccc(S(=O)(=O)Nc2ccc3c(c2)OCO3)cc1	inactive	
O=C(Nc1cc(C(F)(F)F)ccc1Cl)c1nc2ccccc2nc1N1CCCCC1	inactive	
CCOC(=O)C(C(C)C)C(N)Cc1ccc(F)cc1 (stereo not given)	inactive	
CCCCOc1cccc(C2C(C(=O)c3ccc(C)o3)=C(O)C(=O)N2c2nnc(C)s2)c1 (stereo not given)	inactive	
COc1ccc(-c2[nH]c(-c3ccc(F)cc3)nc2SCC(=O)Nc2ccc(OC)c(OC)c2)cc1	inactive	
CCCc1nc2c(Cl)cc(C(F)(F)F)cn2c1Cc1ccc(OC)cc1C		14.3% [at 30.8 µM]
O=C(O)C1CC(c2ccc(F)cc2)=NO1 (stereo not given)		21.8% [at 30.8 µM]
COc1cccc(OCc2cc(/C=N/Nc3ccc(C(=O)O)cc3)ccc2OC)c1		21.5% [at 30.8 µM]
CC(C)(C)C(=O)Nc1cccc(C(=O)OCc2cc(=O)n3nc(C4CCCCC4)sc3n2)c1	inactive	
CC(=O)c1c(C)[nH]c(C(=O)OCC(=O)c2ccc3c(c2)NC(=O)CO3)c1C	inactive	
Cc1nc2c(C(=O)NCc3ccc(F)cc3)c[nH]n2c(=O)c1Cl	inactive	

From PubChem BioAssay (NCATS)
